Calls of active or inactive are those of the source. The calls were made as follows: active = hit-call score of the fitted dose curve at least 0.9, where 1 is the maximum; inactive = score below 0.9.

The nature of the experiment: APR_HepG2_MicrotubuleCSK_1hr: Apredica 1-hour HepG2 Assay for Microtubule CSK Stabilty (AID 2282669). The note with it: HepG2 microtubule cytoskeleton imaging, actives raise or lower the signal. The method, then: APR_HepG2_1hr is a cell-based, multiplexed-readout assay that uses HepG2, a human liver cell line, with measurements taken at 1 hour after chemical dosing in a 384-well plate.APR_HepG2_MicrotubuleCSK_1hr is one of 10 assay component(s) measured or calculated from the APR_HepG2_1hr assay. It is designed to make measurements of protein conformation, a form of conformation reporter, as detected with fluorescence intensity signals by HCS Fluorescent Imaging technology.Data from the assay component APR_HepG2_MicrotubuleCSK_1hr was analyzed into 1 assay endpoint. This assay endpoint, APR_HepG2_MicrotubuleCSK_1hr, was analyzed with bidirectional fitting relative to DMSO as the negative control and baseline of activity. Using a type of conformation reporter, measures of protein for gain or loss-of-signal activity can be used to understand the signaling at the cellular-level. Furthermore, this assay endpoint can be referred to as a primary readout, because this assay has produced multiple assay endpoints where this one serves a signaling function. To generalize the intended target to other relatable targets, this assay endpoint is annotated to the cell morphology intended target family, where the subfamily is cell conformation.
Cells were treated with dimethyl sulfoxide (DMSO) as a solvent control at a final concentration of 0.5% v/v or with compounds in DMSO with a resulting final DMSO concentration of 0.5% v/v. Compound treatment was done at concentrations of 0.39, 0.78, 1.56, 3.12, 6.24, 12.5, 25, 50, 100, and 200 uM in duplicate on each plate. Cells were treated with compounds for 1, 24, or 72 hr. Carbonyl […] m-chloro-phenylhydrazone (CCCP) and taxol were used as positive controls for mitochondrial function and cytoskeletal stability, respectively; DMSO served as the negative control for this experiment. Cells were fixed by the direct addition of 50 uL formaldehyde in Hank's Balanced Salt Solution (HBSS) to a final concentration of 3.7%. After incubation in the fixation medium for 30 min at room temperature (293-298 K), cells were rinsed twice with HBSS and treated with cell permeabilization buffer (16 uL of 0.5% Triton X-100) for 10 min at room temperature (293-298 K) before labeling. For mitochondrial membrane potential and mitochondrial measurements, pre-fixed cells were incubated with 50 uL of MitoTracker Red CMXRos (Invitrogen) at a concentration of 250 nM for 30 min before fixation. In the remaining cases, post-fixed cells were labeled by incubation with a multiplexed mixture of primary antibodies in HBSS for 60 min at room temperature (293-298 K) to detect immunoreactivity of c-Jun (1:500), phospho-histone H3 (1:100), phospho-histone H2A.x (1:200), p53 (1:400), alpha-tubulin (1:200) and Hoechst 33342 (2 ug/mL). Cells were labeled for multiplexed imaging on two separate plates: a) Hoechst 33342, MitoTracker Red, phospho-histone H3, and alpha-tubulin, and b) Hoechst 33342, phospho-histone H2A.x, and c-Jun. A final rinse with HBSS (50 uL) was performed before analysis. The primary and secondary antibodies for the proteins were phospho-histone H3 (rabbit anti-phospho-histone H3 and FITC-donkey anti-rabbit IgG), phospho-histone H2A.x (mouse anti-phospho-histone H2A.x and FITC-donkey anti-mouse IgG), c-Jun (rabbit anti-phospho-c-Jun and Cy3-donkey anti-rabbit IgG), p53 (sheep anti-p53 and Cy5-donkey anti-sheep IgG), alpha-tubulin (mouse anti-alpha-tubulin and Cy5-donkey anti-mouse IgG). These antibodies are available as the CellCiphr HepG2 assay kit (Millipore).Digital images of each well were captured using a Cellomics ArrayScan VTI (Thermo Scientific Cellomics) (0.8 NA objective, 0.63x optical coupler, and XF-93 filter set) at 20x magnification. The images were acquired using the autofocus feature of the ArrayScan instrument, which entails the following steps. First, the camera focuses on channel 1 (Hoechst 33342), where nuclei are identified. Second, a Z offset of 1 um is used for capturing mitochondria (MitoTracker Red). […]
On to `CNC(=O)CSP(=S)(OC)OC`, for which the call was inactive.
For the compound `CC(C)(C)C(O)C(Oc1ccc(Cl)cc1)n1cncn1` (stereo not given), the outcome was inactive.
With `CC1(c2ccc(Oc3ccccc3)cc2)OC(=O)N(Nc2ccccc2)C1=O` (stereo not given), the call was inactive.
`COC(=O)c1ccccc1S(=O)(=O)NC(=O)N(C)c1nc(C)nc(OC)n1`: the compound was called inactive.
In the case of `COC(=O)c1ccccc1CS(=O)(=O)NC(=O)Nc1nc(OC)cc(OC)n1` it was “inactive”; in that of `O=[N+]([O-])/N=C1\NCCN1Cc1ccc(Cl)nc1`, “inactive”.
To `Clc1ccccc1-c1nnc(-c2ccccc2Cl)nn1` belongs “inactive”; to `O=S(=O)(O)C(F)(F)C(F)(F)C(F)(F)C(F)(F)C(F)(F)C(F)(F)C(F)(F)C(F)(F)F`, “inactive”.
In the case of `O=C(Nc1ccccc1)Nc1cnns1` it was “inactive”; in that of `COC(=O)c1ccccc1S(=O)(=O)NC(=O)Nc1nc(C)nc(OC)n1`, “inactive”.
Turning to `OCCOc1ccccc1`, the outcome was inactive.
In the case of `Oc1ccc(Cl)cc1Cc1ccccc1` it was “inactive”.
To `COP(=O)(OC)OC=C(Cl)Cl` belongs “inactive”; to `CC1(C)C(C=C(Cl)Cl)C1C(=O)OC(C#N)c1ccc(F)c(Oc2ccccc2)c1` (stereo not given), “inactive”.
In the case of `CCS(=O)(=O)c1cccnc1S(=O)(=O)NC(=O)Nc1nc(OC)cc(OC)n1` it was “inactive”.
With `N#Cc1c(Cl)c(Cl)c(Cl)c(C#N)c1Cl`, the compound was classed as inactive.
`CCc1ccc(C(=O)NN(C(=O)c2cc(C)cc(C)c2)C(C)(C)C)cc1`: the call was inactive.
In the case of `CN1CSC(=S)N(C)C1` it was “inactive”; in that of `CC(C)(C)C(O)/C(=C\c1ccc(Cl)cc1Cl)n1cncn1` (stereo not given), “inactive”; in that of `CC(C)N(C(=O)COc1nnc(C(F)(F)F)s1)c1ccc(F)cc1`, “inactive”.
Regarding `N#CN`, the result was inactive.
In the case of `Oc1cc(Cl)ccc1Oc1ccc(Cl)cc1Cl`, the call was inactive.
Take `O=[N+]([O-])c1c(Cl)c(Cl)c(Cl)c(Cl)c1Cl`: the compound was called inactive.
Take `CCOc1nc(NC)nc(NC(=O)NS(=O)(=O)c2ccccc2C(=O)OC)n1`: the result was inactive.
In the case of `COP(=S)(OC)Oc1ccc([N+](=O)[O-])cc1` it was “inactive”; in that of `O=C1c2ccccc2C(=O)N1SC(Cl)(Cl)Cl`, “inactive”.
In the case of `CCOC1Oc2ccc(OS(C)(=O)=O)cc2C1(C)C` (stereo not given) it was “inactive”.
In the case of `O=C(O)C(F)(F)C(F)(F)C(F)(F)C(F)(F)C(F)(F)C(F)(F)C(F)(F)F` it was “inactive”; in that of `ClC1C(Cl)C(Cl)C(Cl)C(Cl)C1Cl` (stereo not given), “inactive”.
Regarding `O=C(O)COc1ccc(Cl)cc1Cl`, the compound was classed as inactive.
With `CCCN(CCC)c1c([N+](=O)[O-])cc(C(F)(F)F)cc1[N+](=O)[O-]`, the call was inactive.
In the case of `COc1cc(OC)nc(NC(=O)NS(=O)(=O)c2cc(NC=O)ccc2C(=O)N(C)C)n1` it was “inactive”; in that of `[2H]C1([2H])[n+]2ccccc2-c2cccc[n+]2C1([2H])[2H]`, “inactive”.
As to `CC(C)OC(=O)Nc1cccc(Cl)c1`, the call was inactive.
Consider `O=C(O)CCCOc1ccc(Cl)cc1Cl`, for which the compound was called inactive.
For `CNC(=O)Oc1cccc(N=CN(C)C)c1`, the compound was classed as inactive.
In the case of `Cc1[nH]c(=O)n(C(C)(C)C)c(=O)c1Cl` it was “inactive”; in that of `CC[C@H](C)[C@H]1O[C@]2(C=C[C@@H]1C)C[C@@H]1C[C@@H](C/C=C(\C)[C@@H](O[C@H]3C[C@H](OC)[C@@H](O[C@H]4C[C@H](OC)[C@@H](O)[C@H](C)O4)[C@H](C)O3)[C@@H](C)/C=C/C=C3\CO[C@@H]4[C@H](O)C(C)=C[C@@H](C(=O)O1)[C@]34O)O2` (tested in a mixture with another compound), “inactive”; in that of `COc1nn(CSP(=S)(OC)OC)c(=O)s1`, “inactive”.
Turning to `Cc1cc(C)nc(NC(=O)NS(=O)(=O)c2ccccc2C(=O)OC2COC2)n1`, the compound was called inactive.

These data come from PubChem BioAssay (EPA / NIEHS).
